Compound activity deposited in PubChem by several laboratories.
The list is not random: actives were taken first. Their share in the collection is about 3.3%.
ERb SRC1 inh: blocks coactivator binding to human estrogen receptor beta | actives 1.3% (n = 86,000) | AID 633 | inhibition, % at 25.6 µM | Q92731 | TR-FRET ER-beta LBD / SRC1-Cy5 peptide binding; receptor agonist-loaded with 1 µM estradiol;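 active = compounds whose percent inhibition of the receptor-coactivator binding signal exceeds about 50% in the single-dose screen, limit read from the data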;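 note: 0% = receptor plus peptide wells without compound and 100% = peptide-only wells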
ERa coact pot: ER-alpha (human) coactivator binding potentiation | P03372 | TR-FRET ERalpha-LBD/SRC-Cy5 coactivator binding, 2 h; 100 = basal binding, no effect | coactivator binding (% of control), % at 25.6 µM | actives 1.3% (n = 86,000) | AID 639; in the data active = activity above about 200%;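 note: binding measured in presence of low estradiol as agonist stimulus; 0% = peptide alone without receptor and 100% = receptor with peptide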
Target sequence (P03372 whole entry, looked up, the tested form may be a part): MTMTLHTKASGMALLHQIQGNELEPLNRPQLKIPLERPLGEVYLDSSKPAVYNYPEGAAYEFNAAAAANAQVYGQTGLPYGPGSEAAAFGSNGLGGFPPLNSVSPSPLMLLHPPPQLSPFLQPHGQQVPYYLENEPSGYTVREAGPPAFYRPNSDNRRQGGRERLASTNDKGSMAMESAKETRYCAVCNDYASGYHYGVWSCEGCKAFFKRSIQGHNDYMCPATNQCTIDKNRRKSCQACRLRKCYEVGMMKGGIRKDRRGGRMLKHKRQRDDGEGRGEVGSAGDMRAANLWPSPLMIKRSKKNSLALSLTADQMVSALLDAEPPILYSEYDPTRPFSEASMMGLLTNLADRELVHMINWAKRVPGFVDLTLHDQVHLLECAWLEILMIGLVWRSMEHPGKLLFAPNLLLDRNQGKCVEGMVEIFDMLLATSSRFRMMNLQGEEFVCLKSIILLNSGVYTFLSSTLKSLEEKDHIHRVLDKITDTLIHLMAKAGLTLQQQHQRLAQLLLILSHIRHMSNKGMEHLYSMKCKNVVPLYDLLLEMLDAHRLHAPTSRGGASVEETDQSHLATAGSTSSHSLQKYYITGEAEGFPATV
PLK1 PBD inh: blocks phosphopeptide binding to human Plk1 polo box domain; P53350; Plk1 PBD phosphopeptide binding, fluorescence polarization; inhibition, %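 (tested at about 20 µM)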; actives 0.13% (n = 97,000); in the data active = inhibition above about 34%, passing the limit was not always enough
PLK1 inh: inhibitors of human PLK1 kinase. P53350. recombinant PLK1 kinase, TR-FRET peptide phosphorylation. inhibition, % at 10 µM. actives 0.53% (n = 97,000). AID 619;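 active = inhibition of 50% or more in the single-concentration screen; inactive = inhibition below 50%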;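 note: 0% = DMSO max control and 100% = H-89 dihydrochloride min control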
ERa SRC1 inh: ER-alpha (human) coactivator binding inhibition; P03372; TR-FRET ER-alpha LBD / SRC-1 peptide, estradiol-bound; inhibition, % at 25.6 µM; actives 1.7% (n = 86,000); AID 629; in the data active = inhibition above about 50%;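 note: 0% = receptor plus peptide control and 100% = peptide only without receptor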
Smad3 inh: blocks human Smad3 binding to FoxH1 peptide. TR-FRET Smad3/Dy647-FoxH1 peptide binding, europium anti-His. inhibition, % at 25 µM. actives 0.29% (n = 88,000);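 active = compounds that reduce the energy-transfer binding signal between the protein and its labelled peptide by more than half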;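 note: 0% = Smad3 plus labelled peptide maximal FRET and 100% = peptide-only background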
* marks the source's active call; other numbers are inactive results; i = inactive; . = not tested or not shown; [ ] = dose if it differs, or a comment.

SMILES | ERb SRC1 inh | ERa coact pot | PLK1 PBD inh | PLK1 inh | ERa SRC1 inh | Smad3 inh
Cc1cc(NC(=O)CSc2nc3ccccc3c(=O)n2Cc2ccc(F)cc2)no1 | 50*[fluorescence artefact?] | 232*[fluorescence artefact?] | 11 | -11 | 44 | 20
COC(=O)c1ccccc1NC(=O)COC(=O)c1ccc(C)c(NC(=O)c2ccco2)c1 | 14 | 75 | -29 | -1 | 13 | -6
CCC(=O)OCN1C(=O)C=CC1=O | . | . | . | . | . | 32
CCOC(=O)c1ccccc1NC(=O)COc1cc(=O)n(CC)c2ccccc12 | 45 | 278*[fluorescence artefact?] | -5 | -13 | 19 | 5
O=S(=O)(Nc1nc2ccccc2nc1Nc1ccc2c(c1)OCCO2)c1cccs1 | 71*[fluorescence artefact?] | 33 | . | . | 70*[fluorescence artefact?] | 13
COc1nc(Cl)nc(Cl)c1Cl (tested in a mixture with another compound) | . | . | . | . | . | 83*
O=C(CSc1ncn[nH]1)Nc1ccccc1-c1ccccc1 | -6 | 94 | 20 | -8 | -2 | 7
CCCSc1nnc(-c2c[nH]c3ccccc23)n1CC | -9 | 116 | 1 | 60* | 1 | -5
Oc1[nH]c2ccccc2c1C1=NCCCC1 | 92*[fluorescence artefact?] | 27 | 14 | -5 | 82*[fluorescence artefact?] | -9
Cc1ccc(NC(=O)CSc2nnc(Cn3c(=O)sc4ccccc43)n2C)cc1Cl | 35 | 360* | . | . | 38 | 4
O=C(Nc1ccc(-c2nc3ccccc3o2)cc1)c1ccc2c(c1)OCO2 | 44 | 185 | -17 | -11 | 57*[fluorescence artefact?] | 12
CCOC(=O)C1=C(O)/C(=C/c2ccc(C)o2)SC1=NC(=O)c1ccccc1C | 39 | 59 | -13 | -6 | 64*[fluorescence artefact?] | 3
CCc1ccccc1NC(=O)N1CCC(NC(=O)C(Cc2ccc(OC)c(OC)c2)NC(C)=O)CC1 (stereo not given) | 0 | 101 | 1 | -2 | 10 | -11
Cc1cc(CN2CCCCC2)c(O)c(CN2CCCCC2)c1 | . | . | . | . | . | 25
CC(=O)OC1CC(C)(C)N(OC(=O)c2ccc(N)cc2)C(C)(C)C1 | 20 | 54 | -18 | -6 | 61* | 10
CCCC1=[N+](CC)CCn2c(C)ccc21 | -9 | 115 | 11 | -11 | -3 | 9
Cn1c(=O)c2[nH]c([C@@H]3CC(=O)C[C@H](c4nc5c([nH]4)c(=O)n(C)c(=O)n5C)N3)nc2n(C)c1=O | . | . | . | . | . | 42
O=C(O)C1CCCCC1C(=O)NCCCCc1ccccc1 (stereo not given) | -3 | 115 | -1 | -9 | 8 | 4
CCOC(=O)c1ccc(NC(=O)CSc2nnc(-c3cccs3)n2CC)cc1 | -44 | 384*[fluorescence artefact?] | -3 | -13 | -92 | i
COc1ccc(OC)c(C(C)NC(=O)c2ccco2)c1 (stereo not given) | -4 | 91 | -10 | -4 | -4 | 4
COc1ccccc1-c1nnc(NC(=O)C(C)SC2=NCCS2)s1 (stereo not given) | 1 | 157 | 28 | -9 | 3 | -1
O=C(CSc1nc2ccc([N+](=O)[O-])cc2[nH]1)c1ccc2ccccc2c1 | . | . | -1 | -5 | . | .
O=C1c2ccccc2C(=O)c2c(Nc3cc4c5c(ccc6c7ccc8c9c(cc(Nc%10cccc%11c%10C(=O)c%10ccccc%10C%11=O)c(c3c56)c97)-c3ccccc3C8=O)C(=O)c3ccccc3-4)cccc21 | . | . | . | . | . | 73*
Cc1ccc2[nH]c3c(N4CCc5ccccc5C4)ncnc3c2c1 | -9 | 102 | -14 | 7 | -1 | 4
O=C(NCc1ccco1)c1cc(-c2ccc3c(c2)OCO3)on1 | 11 | 261*[fluorescence artefact?] | -5 | -5 | 26 | 6
SMILES | ERb SRC1 inh | ERa coact pot | PLK1 PBD inh | PLK1 inh | ERa SRC1 inh | Smad3 inh
C/C(C[n+]1ccccc1)=N\N=C(N)N | . | . | . | . | . | 14
CN1C(=O)/C(=C/c2ccccc2OCc2ccccc2F)NC1=S | . | . | -8 | -2 | . | .
O=C1CC(C(=O)Nc2ccc(C(=O)N3CCOCC3)cc2)C2(CCCCC2)O1 (stereo not given) | -1 | 116 | -3 | -17 | 56*[fluorescence artefact?] | 1
Cc1ccc(-c2nnc(-c3ccc(NC(=O)c4ccco4)cc3)o2)cc1 | 12 | 455* | 15 | -14 | 22 | 12
Cc1cc2ccccc2n1CCNC(=O)c1ccc(S(=O)(=O)N2CCCCC2)cc1 | 26 | 348*[fluorescence artefact?] | -34 | -5 | 14 | 5
CCOC(=S)SCC(=O)O | . | . | . | . | . | -5
Cc1cc(C)cc(NC(=O)N2CCC(c3nc4ccccc4o3)CC2)c1 | -2 | 680*[fluorescence artefact?] | -18 | -7 | 3 | 8
CCOC(=O)C1Cc2ccccc2CN1 (stereo not given) | 57*[fluorescence artefact?] | 102 | 8 | -9 | -5 | 14
CCN(CC)COC(=S)S | . | . | . | . | . | 25
CSCCC1(C(=O)O)NC(c2ccccc2O)C2C(=O)N(C(C)C)C(=O)C21 (stereo not given) | -4 | 112 | 36 | -21 | 84*[fluorescence artefact?] | 1
O=C(O)c1c[nH]c2cc(OCc3ccccc3)ccc2c1=O | . | . | . | . | . | -9
CCc1c(C)nc(SCC(=O)c2cccs2)c(C#N)c1C | 53* | 138 | 2 | -11 | 19 | 11
CCOC(=O)c1cnc(SCC(=O)Nc2nc(C)c(C)s2)nc1N | 2 | 108 | -19 | 6 | 7 | 1
COC(=O)c1sc2cc(C(F)(F)F)cnc2c1-c1cccnc1 | . | . | -34 | -5 | . | .
CCCCc1c(C)nn(-c2nnc3c4ccccc4n(CC)c3n2)c1C | 31 | 141 | 17 | -11 | 52*[fluorescence artefact?] | 7
CC(C)CN(C(=O)COC(=O)c1cc2c(s1)CCC2)C1CCS(=O)(=O)C1 (stereo not given) | 75* | 23 | -19 | -1 | 80* | 6
c1coc(Cn2nnnc2CN2CCN(C3CCCC3)CC2)c1 | 14 | 94 | 1 | -17 | 2 | 1
COc1ccc(-c2nnc3sc(-c4ccc(Br)o4)nn23)cc1OC | 29 | 139 | . | . | 62* | -71
Cc1ccccc1-n1c(SC/C(O)=C(\C#N)c2nc3ccccc3[nH]2)nnc1-c1ccncc1 | 54* | 78 | . | . | 62*[fluorescence artefact?] | 5
CCn1c(SCc2cccnc2)nnc1-c1c[nH]c2ccccc12 | -12 | 121 | -12 | 67* | 3 | 5
CCOC(=O)N1CCN(c2ncnc3c2oc2nc(C(C)C)c4c(c23)CCC4)CC1 | 29 | 312*[fluorescence artefact?] | . | . | 7 | 3
Cc1cccc(-n2c(O)c(C=Nc3ccc4c(c3)OCO4)c3ccccc3c2=O)n1 | 26 | 49 | . | . | 71*[fluorescence artefact?] | 8
CC1=NN(c2ccc(S(=O)(=O)O)cc2)C(=O)/C1=C\c1ccc(Cl)cc1 | . | . | . | . | . | -1
O=C(Nc1ccccc1C(=O)O)c1ccccc1 | 51* | 80 | -5 | -7 | 39 | 0
Cn1c(=O)c2[nH]c(CCCCc3nc4c([nH]3)c(=O)n(C)c(=S)n4C)nc2n(C)c1=S | . | . | . | . | . | 0
CC1=C(C(=O)c2ccccc2)C(c2cn(-c3ccccc3)nc2-c2ccc(Cl)cc2)NC(=S)N1 (stereo not given) | -3 | 282*[fluorescence artefact?] | 9 | -7 | -12 | -9
CCOC(=O)c1cccc(NC(=O)c2cccs2)c1 | 79* | 114 | 8 | -8 | -3 | 10
